FBPA Giardia inh: qHTS Assay for Inhibitors of Fructose-1,6-bisphosphate Aldolase from Giardia Lamblia; A8B2U2; purified Giardia FBPA; Potency, µM (series often up to 59.6 µM), without a hit: at the highest dose activity, negative = inhibition, most hits filed as inhibitors; 290,000 tested, 0.71% active; note: potency is the fitted concentration of half-maximal effect; nearly all actives have a fitted effect of over 55% in size
Target sequence (A8B2U2 whole entry, looked up): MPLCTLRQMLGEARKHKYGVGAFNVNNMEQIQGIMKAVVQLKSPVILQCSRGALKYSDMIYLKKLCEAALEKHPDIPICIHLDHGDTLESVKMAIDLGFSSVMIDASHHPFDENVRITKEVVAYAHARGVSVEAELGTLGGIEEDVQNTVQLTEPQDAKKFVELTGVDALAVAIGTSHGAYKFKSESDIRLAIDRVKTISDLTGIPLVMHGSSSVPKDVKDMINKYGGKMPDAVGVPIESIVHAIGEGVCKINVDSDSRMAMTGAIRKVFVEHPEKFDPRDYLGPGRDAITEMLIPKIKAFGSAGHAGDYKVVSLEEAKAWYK
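40 nM FBPA preincubated 10 min at RT with compound (up to 57.5 uM final), then substrate plus GAPDH/TPI/NAD/arsenate coupling and diaphorase/resazurin added. Fluorescence read after 20 min at RT, 525/598 nm.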
FMDV inh: High Throughput Screening for Foot and Mouth Disease Virus Antivirals; AID 1159524, 2015; 410,000 tested, 1.2% active; Potency, µM (titrated, usually from 57.9 µM), without a hit: top-dose activity change, negative = inhibition, usual class: inhibitors; FMDV antiviral cell-based qHTS; calls by dose curve; tested in HEK293T cells; note: read-out not given here; potency is the fitted concentration of half-maximal effect; nearly all actives have a fitted effect of over 45% in size
HCV inh: qHTS Assay for Inhibitors of Hepatitis C Virus (HCV); AID 651820, 2012; Potency, µM (titrated, usually from 41.8 µM), for the others: at the highest dose activity change, negative = inhibition, most hits filed as inhibitors; Huh7.5.1 HCVcc-Cre infection, luciferase reporter, 44 h; 340,000 tested, 3.4% active; note: potency is the fitted concentration of half-maximal effect
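After 44 h co-culture of compound, cells and HCVcc-Cre (~0.5 moi), substrate is added for 15 min at room temperature and luciferase measured over 15 sec. Cells were seeded at 1,000/well and pre-cultured 4 h.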
HCMV inh: qHTS Assay for inhibitors of the human cytomegalovirus (HCMV); HFF cells, HCMV-luciferase reporter, 72 h; hits give low values; activity change, negative = inhibition, % at 57.5 µM; 410,000 tested, 4.5% active; AID 1259415, 2018; in the data active = activity change below about -60%; inconclusive = no clear call, values can overlap the other calls; inactive = above about -39%
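Inhibition of viral replication was scored as loss of reporter luminescence in HFFs infected with HCMV-luciferase (MOI 1 PFU/cell) for 72 h; compounds tested at 2 doses, normalized to buffer and Salinomycin controls.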
VACV Venus inh: qHTS for Stage-Specific Inhibitors of Vaccinia Orthopoxvirus: Venus Reporter Primary qHTS. Vaccinia virus Venus reporter expression, fluorescence. Potency, µM (doses to about 36.5 µM), for inactives: at the highest dose activity change, negative = inhibition, usual class: inhibitors. 330,000 tested, 0.46% active; calls by dose curve; tested in A549 cells; note: potency is the fitted concentration of half-maximal effect; nearly all actives have a fitted effect of over 30% in size
VACV mCherry inh: qHTS for Stage-Specific Inhibitors of Vaccinia Orthopoxvirus: mCherry Reporter Primary qHTS; Vaccinia virus mCherry reporter infection, fluorescence; Potency, µM (top dose mostly 36.5 µM), for the others: top-dose activity change, negative = inhibition, usual class: inhibitors; 310,000 tested, 0.63% active; AID 720579, 2013; calls by dose curve; tested in A549 cells; note: potency is the fitted concentration of half-maximal effect; nearly all actives have a fitted effect of over 35% in size
* marks the source's active call; other numbers are inactive results; i = inactive; ? = inconclusive; / = not tested or not shown; ! = not confirmed by another sample; [ ] = another dose, or the depositor's remark. Hits are enriched below; roughly 7.5% of the tested compounds scored in any of these assays. Unless noted, calls come from the whole dose curve; as a rule, active = well fitted curve in the direction sought with a large enough effect; inconclusive = small, poorly fitted or top-dose-only effect, or another doubt; inactive = no such curve, though single readings can be large; an effect the other way counts as inactive or inconclusive. % is set by controls: 0 for no effect and ±100 for the full control effect.

SMILES | FBPA Giardia inh | FMDV inh | HCV inh | HCMV inh | VACV Venus inh | VACV mCherry inh
COC(=O)Cc1ccc(NC(=S)N2CCN(c3cccc(O)c3)CC2)cc1 | -4.1% | ? | ? | -63.9* | -8.0% | -10.7%
Cc1ccc(-c2ccc(CN3C(CC(C)C)C(=O)N(Cc4cn(CCC5OCCO5)nn4)CCS3(=O)=O)cc2)cc1 (stereo not given) | / | ? | / | -101.2* | ? | ?
Cn1c(-c2ccccc2)c(/C=N/NC(=O)c2ccc(O)cc2)c2ccccc21 | -11.0% | 3.1% | 10µM* | 34.7 | / | /
CC1C(=NO)C(C)C(c2ccccc2)NC1c1ccccc1 (stereo not given) | -2.6% | -10.2% | 12.0% | -36.5 | -11.2% | -15.7%
C=CCn1c(SCC(=O)Nc2sccc2C(N)=O)nc2sc(CC)cc2c1=O | 0.7% | 25.1µM* | 11.2µM* | -77.9* | 10µM* | /
CCOC(=O)Cc1csc(SCC(=O)c2c(N)n(CC(C)C)c(=O)n(C)c2=O)n1 | 0.7% | 11.2µM* | 7.94µM* | -2.6 | / | /
Cc1cccc(N2CCN(C(=O)CCS(=O)(=O)c3ccc4c(c3)oc(=O)n4C)CC2)c1C | / | ? | 11.2µM* | -61.6*! | -28.0% | ?
COc1ccccc1CNS(=O)(=O)c1c(C(=O)N2CCC(C)CC2)c(C)n(C)c1C | / | 34.4% | / | -28.3 | -10.7% | i
Cc1c(Cc2ccccc2)c(=O)oc2cc(OCC(=O)NCc3ccccn3)ccc12 | 13.6% | -28.8% | ? | -63.0* | -25.3% | -14.9%
Cc1ccc(CNC(=O)c2c[nH]n3c(=O)c(Cc4ccc(Cl)cc4)c(C)nc23)cc1 | / | -9.2% | / | -34.3 | -9.8% | -8.7%
Cc1ccccc1S(=O)(=O)N1[C@@H](c2ccccc2)C(C(=O)O)=CC[C@H]1c1ccc(Cl)cc1 | / | 3.1% | 3.6% | -99.0* | -11.5% | i
CC(C)Oc1ccc(C(=O)Nc2cccc(S(=O)(=O)N3CCCC3)c2)cc1 | / | -6.2% | 2.82µM* | ? | -24.0% | ?
CN(c1ccccc1)c1nc(N)c([N+](=O)[O-])c(Nc2cccc(F)c2)n1 | 1.0% | ? | ? | 14.0 | / | /
CC(=O)Nc1cccc(C(=O)/C=C/c2ccc(C)cc2)c1 | -2.3% | ? | 12.6µM* | -21.2 | ? | ?
CC(=O)Nc1cc2ccccc2oc1=O | 3.9% | 18.6% | 10.8% | -26.1 | -3.6% | -1.1%
Cc1cccc(-n2cc(-c3ccccc3)c3c(N4CCOCC4)ncnc32)c1 | 2.4% | ? | 3.16µM* | -18.1 | -2.4% | i
O=C(O)c1cn(-c2ccccc2)nc1-c1ccncc1 | 5.3% | 9.6% | 5.4% | 37.2 | -6.1% | -14.3%
CC(C)(C)c1ccc(C(=O)Nc2ccc(CC(=O)O)cc2)o1 | -0.7% | 0.794µM* | -4.2% | -74.1* | -6.0% | i
Cn1c(=O)c2cc(NC(=O)Nc3cccnc3)ccc2n1Cc1ccc(Cl)cc1 | / | 6.8% | / | -96.6* | -8.3% | 19.0%
O=C(CC(=O)c1ccccc1O)c1cccc(F)c1 | ? | 11.4% | -10.5% | / | 0.0% | -0.6%
CN(C)S(=O)(=O)c1cccc(NC(=O)c2ccc(S(=O)(=O)N3CCCC3)cc2)c1 | / | 0.0% | 10µM* | -15.8 | -22.1% | -8.2%
Cc1ccc(S(=O)(=O)N(C(=N)N)c2nc(N(C)C)nc(N(C)C)n2)cc1 | -3.7% | / | / | -21.7 | / | /
COc1cc(-c2nccc3[nH]nc(-c4ccncc4)c23)cc(OC)c1OC | / | / | / | -8.8 | / | /
CCOC(=O)Cc1csc(NC(=O)/C=C/c2ccc(Br)o2)n1 | -3.5% | ? | ? | ? | / | /
O=C1NC(c2ccccc2)=C(c2nc3ccccc3s2)C(c2ccc(F)cc2)N1 (stereo not given) | -0.5% | 22.4µM* | ? | -27.2 | / | /
